Assay results as given in PMC5540273 (PLoS ONE, 2017).

Experiments:
p38-gamma = tested on: T1, p38-gamma
T1 construct: gene MAPK12

AAK1 = settings: concentration: 1 μM, replicates: in singlicate; n = 1
ABL1-nonphosphorylated = settings: concentration: 1 μM, replicates: in singlicate; n = 1
ABL1-phosphorylated = settings: concentration: 1 μM, replicates: in singlicate; n = 1
ABL2 = settings: concentration: 1 μM, replicates: in singlicate; n = 1
YSK4 = tested on: T2, YSK4
T2 construct: gene MAP3K19
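For %Inh in this document: KINOMEscan kinase panel screen.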
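For Kd in this document: kd values determined as follow-up on hits from a single-replicate KINOMEscan panel screen.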

Structure (SMILES) | Kd (p38-gamma) | %Inh (AAK1) | %Inh (ABL1-nonphosphorylated) | %Inh (ABL1-phosphorylated) | %Inh (ABL2) | Kd (YSK4) | Kd (ZAK)
COc1ccc(-c2cc3c(C)nc(N)nc3n([C@H]3CC[C@H](O)CC3)c2=O)cn1 | > 10 µM | 0% | 0% | 0% | 0% |  | 
Cc1nnc(-c2ccc(C)c(-c3ccc(C(=O)O)cc3)c2)o1 [GW608005] |  | 0% | 0% | 0% | 0% |  | 
O=C1NC(=O)C(c2ccccc2)=C1Nc1cccc(O)c1 [SB-390534] |  | 0% | 22% | 5% | 1% |  | 
COc1ccc(-c2coc3ccc(-c4nnc(SCc5cccc(C#N)c5)o4)cc23)cc1 |  | 0% | 23% | 0% | 0% |  | 
CCCNC(=O)Nc1ccc(Oc2ncnc3ccn(C)c23)cc1 |  | 13% | 30% | 6% | 4% |  | 
O=C(Nc1n[nH]c2nc(-c3ccccc3)c(Br)cc12)C1CC1 [SB-708998] |  | 8% | 43% | 11% | 2% | 0.64 µM | 
O=C(NCCNc1ccnc(Nc2ccc(F)cc2)n1)Nc1ccc2c(c1)OCO2 [GSK1379882] |  | 20% | 0% | 0% | 0% |  | > 10 µM
Cc1cccc(-c2cc(-c3c[nH]nc3-c3ccccn3)ccn2)c1 [GW679395] |  | 14% | 68% | 29% | 48% |  | 
Cc1nnc(-c2ccc3ncn(-c4ccc(S(C)=O)cc4)c3c2)o1 (stereo not shown) |  | 0% | 22% | 0% | 6% |  | 
CC(C)(C)c1ccc(C(=O)Nc2cn3cc(-c4ccccc4)ccc3n2)cc1 |  | 0% | 74% | 55% | 21% |  | 
